# Measured values: the supplement of paper PMC4022240
# ± gives the standard deviation.
# T1: HaloTag-ATRX ADD domain (163-292)
# T1 chain: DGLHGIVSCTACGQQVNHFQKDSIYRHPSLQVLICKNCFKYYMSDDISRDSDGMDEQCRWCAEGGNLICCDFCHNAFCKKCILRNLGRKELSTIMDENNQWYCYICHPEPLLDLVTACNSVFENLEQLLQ
# How the values were obtained:
# Assay in all cases: peptide microarray binding signal (635 nm), min-max normalized on array (fraction of array maximum); higher = stronger binding
# Conditions in all cases: peptide region: H3 112-124
# [1] = biological target: T1, HaloTag-ATRX ADD domain (163-292)
# Summary of the method: (§1)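 Binding signal is the mean intensity of triplicate spots, min-max scaled within each library. Histone 13-mer peptide–cellulose conjugates were spotted in triplicate on nitrocellulose with a Cy3 tracer and blocked overnight at 4°C. Probing lasted 1 h at 4°C, either with biotin-labelled HaloTag reader fusions (10 nM to 1 μM) and streptavidin-Alexa Fluor 647 or with rabbit histone antibodies (1:10,000 to 1:2,000) and anti-rabbit Alexa 647. An Axon GenePix 4000B read signal at 635 nm and misprints at 532 nm.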
# [2] = biological target: HaloTag-ING2 PHD (mouse Ing2 200-280)
# Summary of the method: as §1
# [3] = biological target: anti-H3K4me3 antibody ab8580
# Summary of the method: as §1
# [4] = biological target: anti-H3K9me3 antibody ab8898
# Summary of the method: as §1
# [5] = peptide modifications: H3K115me3 H3K122me3, binder concentration: 1:2,000 dilution
# [6] = peptide modifications: H3K115me3 H3K122me3, binder concentration: 1:10,000 dilution
# [7] = peptide modifications: H3K115me3 H3K122me1, binder concentration: 1:2,000 dilution
# [8] = peptide modifications: H3K115me3 H3K122me1, binder concentration: 1:10,000 dilution
# [9] = peptide modifications: H3K115me3 H3K122me2, binder concentration: 1:2,000 dilution
# [10] = peptide modifications: H3K115me3 H3K122me2, binder concentration: 1:10,000 dilution
# [11] = peptide modifications: H3K115me3 H3R116me2a, binder concentration: 1:2,000 dilution
# [12] = peptide modifications: H3K115me3 H3R116me2a, binder concentration: 1:10,000 dilution
# [13] = peptide modifications: H3K122me3, binder concentration: 1:2,000 dilution
# [14] = peptide modifications: H3K122me3, binder concentration: 1:10,000 dilution
binder,measurement,setting,value
IHAKRVTIMPKDI [H3 112-124 I H A Kme3 R V T I M P Kme3 D I],peptide microarray binding signal,"[1]; peptide modifications: H3K115me3 H3K122me3, binder concentration: 50 nM",0.00652 ± 0.00013
same,peptide microarray binding signal,"[1]; peptide modifications: H3K115me3 H3K122me3, binder concentration: 500 nM",0.014 ± 0.00024
same,peptide microarray binding signal,"[2]; peptide modifications: H3K115me3 H3K122me3, binder concentration: 10 nM",0.08 ± 0.013
same,peptide microarray binding signal,"[2]; peptide modifications: H3K115me3 H3K122me3, binder concentration: 100 nM",0.133 ± 0.011
same,peptide microarray binding signal,[3]; [5],0.0798 ± 0.017
same,peptide microarray binding signal,[3]; [6],0.0823 ± 0.0064
same,peptide microarray binding signal,[4]; [5],0.0648 ± 0.013
same,peptide microarray binding signal,[4]; [6],0.0227 ± 0.0026
IHAKRVTIMPKDI [H3 112-124 I H A Kme3 R V T I M P Kme D I],peptide microarray binding signal,"[1]; peptide modifications: H3K115me3 H3K122me1, binder concentration: 50 nM",0.006489 ± 2.2e-05
same,peptide microarray binding signal,"[1]; peptide modifications: H3K115me3 H3K122me1, binder concentration: 500 nM",0.0138 ± 0.00023
same,peptide microarray binding signal,"[2]; peptide modifications: H3K115me3 H3K122me1, binder concentration: 10 nM",0.0505 ± 0.0051
same,peptide microarray binding signal,"[2]; peptide modifications: H3K115me3 H3K122me1, binder concentration: 100 nM",0.0785 ± 0.0067
same,peptide microarray binding signal,[3]; [7],0.0317 ± 0.0091
same,peptide microarray binding signal,[3]; [8],0.0326 ± 0.0097
same,peptide microarray binding signal,[4]; [7],0.0313 ± 0.0018
same,peptide microarray binding signal,[4]; [8],0.0119 ± 0.00075
IHAKRVTIMPKDI [H3 112-124 I H A Kme3 R V T I M P Kme2 D I],peptide microarray binding signal,"[1]; peptide modifications: H3K115me3 H3K122me2, binder concentration: 50 nM",0.00464 ± 6.3e-05
same,peptide microarray binding signal,"[1]; peptide modifications: H3K115me3 H3K122me2, binder concentration: 500 nM",0.009477 ± 4.6e-05
same,peptide microarray binding signal,"[2]; peptide modifications: H3K115me3 H3K122me2, binder concentration: 10 nM",0.0436 ± 0.0022
same,peptide microarray binding signal,"[2]; peptide modifications: H3K115me3 H3K122me2, binder concentration: 100 nM",0.0676 ± 0.0025
same,peptide microarray binding signal,[3]; [9],0.0196 ± 0.00059
same,peptide microarray binding signal,[3]; [10],0.0182 ± 0.0013
same,peptide microarray binding signal,[4]; [9],0.0246 ± 0.0043
same,peptide microarray binding signal,[4]; [10],0.00894 ± 0.00038
IHAKRVTIMPKDI [H3 112-124 I H A Kme3 Rme2a V T I M P K D I],peptide microarray binding signal,"[1]; peptide modifications: H3K115me3 H3R116me2a, binder concentration: 50 nM",0.00345 ± 4.9e-05
same,peptide microarray binding signal,"[1]; peptide modifications: H3K115me3 H3R116me2a, binder concentration: 500 nM",0.00524 ± 0.00015
same,peptide microarray binding signal,"[2]; peptide modifications: H3K115me3 H3R116me2a, binder concentration: 10 nM",0.0172 ± 0.00022
same,peptide microarray binding signal,"[2]; peptide modifications: H3K115me3 H3R116me2a, binder concentration: 100 nM",0.0232 ± 0.0011
same,peptide microarray binding signal,[3]; [11],0.00885 ± 0.0017
same,peptide microarray binding signal,[3]; [12],0.00451 ± 0.00052
same,peptide microarray binding signal,[4]; [11],0.00763 ± 0.0013
same,peptide microarray binding signal,[4]; [12],0.00467 ± 0.00017
IHAKRVTIMPKDI [H3 112-124 I H A K R V T I M P Kme3 D I],peptide microarray binding signal,"[1]; peptide modifications: H3K122me3, binder concentration: 50 nM",0.00423 ± 4.3e-05
same,peptide microarray binding signal,"[1]; peptide modifications: H3K122me3, binder concentration: 500 nM",0.0122 ± 0.00089
same,peptide microarray binding signal,"[2]; peptide modifications: H3K122me3, binder concentration: 10 nM",0.00489 ± 0.00015
same,peptide microarray binding signal,"[2]; peptide modifications: H3K122me3, binder concentration: 100 nM",0.0106 ± 0.00081
same,peptide microarray binding signal,[3]; [13],0.000868 ± 3.3e-05
same,peptide microarray binding signal,[3]; [14],0.00126 ± 7.5e-05
same,peptide microarray binding signal,[4]; [13],0.0125 ± 0.002
same,peptide microarray binding signal,[4]; [14],0.00381 ± 0.00041
